# Results taken from PubChem BioAssay (NCATS).
# Records with an inconclusive call do not appear. Calls of active or inactive are those of the source. Calls follow the shape of the dose curve; as a rule, active = well fitted cell-killing curve with a large enough effect; inconclusive = small, poorly fitted or top-dose-only effect; inactive = flat fitted curve, though single readings scatter.
# Experiment: Cellular viability qHTS for adrenocortical cancer (ACC) cell line SW-13 (AID 1963989);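 also: cells grown in serum-free medium with ITS supplement; % is scaled to controls: 0 for no effect and ±100 for the full control effect; nearly all actives have a fitted effect of over 65% in size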
# Conditions: SW-13 ACC cells viability, CellTiter-Glo, 48 h; activity (max response): active compounds read low
# In short: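 SW-13 cells in ITS-supplemented serum-free DMEM were plated overnight, then exposed for 48 h at 37C to compound titrations (up to 46 uM final). Viability was read by CellTiter-Glo luminescence; four-parameter logistic fits gave IC50 and efficacy.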
row,Compound,activity (max response)
1,Cc1cccc(C)c1NC(=O)CN1CCN(CCCC(c2ccc(F)cc2)c2ccc(F)cc2)CC1,-13.9% (inactive)
2,Oc1cc(O)c2c(c1)O[C@H](c1ccc(O)c(O)c1)[C@H](O)C2,11.2% (inactive)
3,CC(COc1ccccc1)NC(C)C(O)c1ccc(O)cc1 (stereo not given),3.43% (inactive)
4,NC1(C(=O)N[C@@H](CCO)c2ccc(Cl)cc2)CCN(c2ncnc3[nH]ccc23)CC1,-21.3% (inactive)

# Experiment: Cellular viability qHTS for adrenocortical cancer (ACC) cell line NCI-H295R (AID 1963990); also: nearly all actives have a fitted effect of over 60% in size; also: potency is read from the fitted curve at half-maximal effect;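 as to activity change, negative = viability loss: 0% = DMSO only wells and -100% = full killing with cytotoxic reference compound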
# Conditions: CellTiter-Glo ATP luminescence, 48 h; series mostly up to 46.1 µM; activity change, negative = viability loss: at the top concentration
# In short: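 Luminescent ATP read-out (CellTiter-Glo, 20 min RT) after 48 h drug exposure of NCI-H295R cells; a titration up to 46 uM final. Data normalized to doxorubicin (100% inhibition) and DMSO (0%); 4-parameter fit gives IC50, max response.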
Compound,"activity change, negative = viability loss",Potency
Oc1ccc(C2CCN(c3ccnc4ccccc34)CC2)cc1O,-23.4% (inactive),
CCc1nc(C(N)=O)c(Nc2ccc(N3CCC(N4CCN(C)CC4)CC3)c(OC)c2)nc1NC1CCOCC1,,2.82 µM (active)
Clc1cc(Cl)cc(CNc2ncncc2-c2ccc3c(c2)OCO3)c1,,3.55 µM (active)
CC(C)n1nc(-c2ccc3oc(N)nc3c2)c2c(N)ncnc21,,0.0708 µM (active)
Cc1ccc2nc(NC(=O)CSc3nc4c(c(=O)n3-c3ccccc3)SCC4)sc2c1,3.72% (inactive),
NC1(C(=O)N[C@@H](CCO)c2ccc(Cl)cc2)CCN(c2ncnc3[nH]ccc23)CC1,,5.62 µM (active)
